Results taken from ChEMBL document CHEMBL4513146, “CO-ADD screening of Karazin Kharkiv National University (Ukraine) compounds”.
Potency and affinity values are given separately.

Tests used:
[1] = system: Staphylococcus aureus; settings: Concentration 32 ug.mL-1;; ASSAY_TEST Inhibition of Bacterial Growth; detection method Absorption (OD600); MEDIA CAMHB; plate type 384well; NBS; CORNING #3640; time 18 hr
[2] = system: Escherichia coli; settings: Concentration 32 ug.mL-1;; ASSAY_TEST Inhibition of Bacterial Growth; detection method Absorption (OD600); MEDIA CAMHB; plate type 384well; NBS; CORNING #3640; time 18 hr

SMILES	Inhibition [1]	Inhibition [2]
COc1ccccc1-n1ccn2c(SCC(=O)Nc3ccc(C)cc3C)nnc2c1=O	14.03%	-4.75%
CCc1ccc(N(Cc2ccccc2Cl)S(=O)(=O)c2cccn3c(C)nnc23)cc1	18.06%	0.45%
Cc1cccc(NC(=O)CSc2nnc3ccc(C(=O)Nc4cccc(F)c4)cn23)c1	8.5%	-1.74%
CCc1nnc2c(=O)n(CC(=O)Nc3cc(Cl)ccc3Cl)c3ccccc3n12	1.29%	-5.86%
CCCCN(CC)c1ccc2nnc(CCc3nc(-c4ccc(Br)cc4)no3)n2n1	6.29%	-0.23%
CCc1ccccc1Sc1nccn2c(=O)n(CC(=O)N3CCN(c4ccc(F)cc4)CC3)nc12	2.23%	-2.15%
O=C(Cn1nc2ccc(SCc3ccc(Cl)cc3)nn2c1=O)Nc1ccc2c(c1)OCO2	9.4%	-2.43%
CCCN(C)c1nccn2c(=O)n(CC(=O)Nc3cccc(SC)c3)nc12	12.22%	-2.46%
O=C(Cn1nc2ccc(SC3CCCCC3)nn2c1=O)Nc1ccc(F)c(F)c1	-4.22%	-6.38%
Cc1cccc(N(Cc2ccc(F)cc2)S(=O)(=O)c2cccn3c(C)nnc23)c1	15.38%	-0.37%
O=C(CSc1nnc2c(=O)n(-c3ccc(F)c(F)c3)ccn12)c1c[nH]c2ccccc12	13.28%	-5.88%
CCOc1ccc(-n2ccn3c(SCC(=O)NCc4cccc(OC)c4OC)nnc3c2=O)cc1	12.04%	-1.13%
Cc1ccc(NC(=O)Cn2nc3ccc(SC(C)C)nn3c2=O)c(C)c1	-3.52%	4.56%
COc1cccc(CNC(=O)CSc2nnc3c(=O)n(-c4cccc(OC)c4)ccn23)c1	1.1%	0.96%
CC(C)CCn1c(=O)c2sccc2n2c(=O)n(CC(=O)N3CCC(Cc4ccccc4)CC3)nc12	-19.02%	-15.19%
CCCCOc1ccc(-c2cc3c4nnc(SCC(=O)Nc5cc(C)ccc5C)n4ccn3n2)cc1	-14.19%	-10.44%
COc1ccccc1NC(=O)Cn1nc2c(Oc3ccc(Cl)cc3)nccn2c1=O	6.15%	-7.74%
Cc1ccc(Cn2nc3c(=O)n(-c4cccc(F)c4)ccn3c2=O)cc1	6.58%	-11.98%

SMILES	Inhibition [1]	Inhibition [2]
COc1cccc(NC(=O)Cn2nc3ccc(-c4ccc(Cl)cc4)nn3c2=O)c1	-8.23%	-11.86%
Cc1ccccc1Oc1nccn2c(=O)n(CC(=O)Nc3ccc(F)cc3F)nc12	15.72%	1.95%
CCCc1nnc2c(=O)n(CC(=O)Nc3ccc(C(C)=O)cc3)c3ccccc3n12	1.62%	1.52%
COc1ccc(-c2nc(CSc3nc4ccccc4n4c(C(C)C)nnc34)c(C)o2)cc1	-9.17%	-2.62%
COc1cccc(NC(=O)Cn2nc3c4cc(-c5ccc(Cl)cc5)nn4ccn3c2=O)c1	4.83%	3.44%
Cc1cc(C)cc(N(Cc2ccccc2)S(=O)(=O)c2cccn3c(C)nnc23)c1	-1.33%	-7.5%
CCc1ccccc1Sc1nccn2c(=O)n(CC(=O)Nc3ccc(C)cc3C)nc12	10.48%	-10.9%
CC(C)Cn1c(=O)c2sccc2n2c(=O)n(Cc3cccc(Br)c3)nc12	8.88%	-2.43%
CCCN(C)c1nccn2c(=O)n(CC(=O)Nc3ccc(OC)c(Cl)c3)nc12	16.13%	-1.22%
COc1ccc(-n2ccn3c(=O)n(Cc4cc(C)ccc4C)nc3c2=O)cc1Cl	5.41%	-0.01%
Cc1ccc(-c2ccc3nn(CC(=O)Nc4ccc(Br)cc4)c(=O)n3n2)cc1C	15.41%	-2.09%
O=C(Cn1nc2c(Oc3ccccc3)nccn2c1=O)Nc1ccccc1F	6.14%	-2.38%
Cc1ccc(-c2cc3c4nn(CC(=O)Nc5ccc(Br)cc5)c(=O)n4ccn3n2)cc1C	0.82%	-8.3%
CCC(C)NC(=O)CCn1c(=O)c2ccccc2n2c(=O)n(CC(=O)NCc3cccs3)nc12 (configuration not stated)	6.1%	-2.09%
COc1ccc(OC)c(NC(=O)Cn2nc3c4cc(-c5ccc(Cl)cc5)nn4ccn3c2=O)c1	-2.94%	-2.51%
COC(=O)c1ccc(NC(=O)Cn2nc3ccc(Sc4ccc(C)cc4)nn3c2=O)cc1	10.91%	-1.06%
COc1ccccc1-n1ccn2c(SCc3ccc(C)cc3)nnc2c1=O	4.53%	-10.18%
O=C(Cn1nc2c(N3CCOCC3)nccn2c1=O)N1CCN(c2ccccc2F)CC1	14.68%	2.59%
